The full list was thinned out, with hits kept by preference.
Pf Dd2 growth: blocks in vitro growth of P. falciparum Dd2 | P. falciparum Dd2 growth, SYBR Green, 72 h | Potency, µM (titrated, usually from 28.9 µM), without a hit: top-dose activity, negative = inhibition, most hits filed as inhibitors | 120,000 tested, 4.3% active | AID 1347417; active = well fitted inhibition curve with a large enough effect;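 also: plate controls were DMSO vehicle for no effect and reference drug for full effect; nearly all actives have a fitted effect of over 65% in size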
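Readout: SYBR Green fluorescence, 485 nm excitation, 535 nm emission, after ~16 h lysis at 37C. Before that, Dd2-infected red cells (2.5% hematocrit) grew 72 h with compound, 29 uM top final concentration.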
* = called active by the depositor; i = inactive; [ ] = dose if it differs, or a comment. Potency is read from the fitted curve at half-maximal effect.

SMILES | Pf Dd2 growth
Cc1nn(-c2ccc(C(C)C)cc2)c(C)c1[C@@H]1C=C[C@@H](NC(=O)NC2CCCCC2)C1 | 10µM*
Cc1ccc(NC(=O)Cn2c(N(C)Cc3ccccc3)nc(C)cc2=O)c(C)c1 | i
Cc1ccc2c(c1)N1C(=O)OC[C@@H]1CCN(C(=O)COCc1ccccc1)C2 | 0.3%[44.1 µM]
CCN(CCCNC(=O)CC1=C2CCCCC2NC1=O)c1ccccc1 (stereo not given) | -27.1%
CCN1c2cc(C(=O)NCc3ccccc3)ccc2C(=O)N2CCCCC21 (stereo not given) | -4.3%
O=C(c1cccc(Cl)c1)N1CCc2nc(C3CC3)nc(-c3ccc(O)cc3)c2CC1 | 5.01µM*
CCN1C(=O)COC[C@@H]1[C@H](O)c1ccc(NC(=O)c2ccnc(Cl)c2)cc1 | -6.0%[44.1 µM]
COc1ccc(-c2nc3sc(CCNC(=O)Cc4ccc(Cl)cc4)c(C)n3n2)cc1 | 5.6%
CCOc1ccccc1NC(=O)N1CCCn2nc(C)cc21 | i[5.79 µM]
COC[C@@H]1CN(Cc2ccc(C)cn2)C[C@H]1C(=O)NC1CC1 | i
CC(C)Cc1ccc(CN2CCC3(Cc4ccccc4CNC3=O)C2)cc1 (stereo not given) | 12.6µM*
CNC(=O)c1cccc(-c2cnc(NC(=O)Cc3ccccc3)c3c2CCO3)c1 | 3.9%[44.1 µM]
COc1ccc(C(=O)N2CCc3nc(C)nc(-c4ccc(OC)cc4)c3C2)cc1 | -9.1%
CN(C)c1cccc(NC(=O)C2=NO[C@@H]3CN(Cc4ccc(F)cc4)C[C@H]23)c1 | 15.5%[44.1 µM]
CCOC(=O)N1CCN(C(=O)c2cc(Cn3nc(C)cc3C)[nH]n2)CC1 | -10.1%
CC(C)c1ccc(-c2noc(SCC(=O)N3CCCCC3C)n2)cc1 (stereo not given) | 2.24µM*
CCCNc1ncnc2onc(C)c12 | -3.6%
C=CCOc1cccc(-c2nc(C(=O)Nc3ccc(F)cc3)cs2)c1 | i
COc1ccc2c(c1)CN(Cc1ccccc1Cl)CC[C@H]1COC(=O)N21 | 11.2µM*
CC(=O)N1Cc2ccccc2CC2(CCCN2Cc2ccccc2)C1 (stereo not given) | -7.7%
Cc1cn2nc(C(=O)N3CCC(NC(=O)Cc4ccccc4C)CC3)cc2c(=O)[nH]1 | i
CN1c2cc(C(=O)Nc3ccc(C(F)(F)F)cc3)ccc2C(=O)N2CCCCCC21 (stereo not given) | 11.2µM*
Cc1cnc(CCNC(=O)C2CCCC2)n1Cc1ccc(F)cc1 | -7.6%
CCc1nncn1C1CCN(S(=O)(=O)c2ccc(C)c(C)c2)CC1 | i
Cc1noc(C)c1C(=O)N1C[C@@H](CO)[C@H](c2ccccn2)C1 | -11.3%
SMILES | Pf Dd2 growth
Cc1c(CN2C[C@@H](CN(C)CCO)[C@@H](CO)C2)[nH]c2c(Cl)cccc12 | 12.6µM*
CNC(=O)[C@@H]1CN(C(=O)c2cc(C)n(Cc3ccco3)c2C)C[C@H]1CO | -7.2%
Cc1cc(C)cc(NC(=O)Cn2cc(C(=O)c3ccncc3)c(=O)c3cc(C)c(C)cc32)c1 | -24.0%
CCC(=O)N1CCc2cc(Br)cc(S(=O)(=O)CCC(=O)NCCc3ccccc3)c21 | -3.5%
O=C(Nc1cccc(Cl)c1)c1c(NC(=O)C(F)(F)F)sc2c1CCCC2 | 12.6µM*
O=C1CO[C@H]2CN(Cc3ccc4c(c3)OCO4)C[C@H]2N1Cc1ccccn1 | i
O=C(O)c1ccc2c(c1)N(Cc1ccc(F)cc1Cl)C(=O)c1ccccc1S2 | i
Cn1ncc2c(C(=O)NCC3CC3)cc(-c3cccnc3)nc21 | 12.6µM*
COCC(=O)NCC(=O)N1CCCCCNC(=O)CC1c1ccccc1 (stereo not given) | 13.9%
Cc1ccc(Cn2cc(S(=O)(=O)c3cccc(Cl)c3)c(=O)c3cc(F)c(N4CCOCC4)cc32)cc1 | 20.8%
COc1ccc(NC(=O)c2c(NCc3cccc(F)c3)sc3c2CCCC3)c(OC)c1 | 8.91µM*
Cc1cc(C)c2c(=O)cc(C(=O)Nc3ccc(S(=O)(=O)N(C)Cc4ccccc4)cc3)oc2c1 | i
CC1=C(C(=O)Nc2ccc(Cl)cc2)C(c2ccccc2F)n2nc(SCc3cccc(Cl)c3)nc2N1 (stereo not given) | 36.4%
CCOC(=O)c1c(C)oc2nc(C)nc(NCc3ccccc3OC)c12 | 8.91µM*
COc1ccc(NC(=O)Cn2nc3n(c2=O)CCCCC3)cc1OC | i
CCCn1c(COc2cccc(C)c2)nc2ccccc21 | -25.9%
Cc1cccc(C)c1CN1CCC2(Cc3ccccc3CNC2=O)C1 (stereo not given) | -23.4%
Cc1cn2nc(C(=O)Nc3ccc(C)c(F)c3)cc2c(N(C)Cc2ccccc2)n1 | 10µM*
Cc1sc2ccn(Cc3ccc(F)cc3)c(=O)c2c1C(=O)NCCCN1CCOCC1 | -10.9%
COc1cccc(C(=O)N2CCC(C3CCN(S(C)(=O)=O)CC3)C2)c1 (stereo not given) | 15.0%
CNC(=O)[C@H]1C[C@H](Oc2ccccc2)CN1C(=O)c1cc(-c2ccc(F)cc2)n[nH]1 | -17.8%
COc1ccc(CN2C[C@H]3CN(Cc4ccc5c(c4)OCCO5)CCN3C2=O)cc1 | 11.2µM*
COc1c(C)cccc1C(=O)N1CCC2(CC1)CNC(C(=O)O)C2 (stereo not given) | -16.4%
CC1=C(C(=O)Nc2ccc(C)cc2C)C(c2cc(Br)ccc2F)n2ncc(C(=O)Nc3ccc(C)cc3)c2N1 (stereo not given) | 0.891µM*
N#Cc1ccc(C(=O)Nc2ccc(=O)n3c2[C@@H]2C[C@@H](CN(C(=O)c4ccc(F)cc4)C2)C3)cc1 | -8.5%
SMILES | Pf Dd2 growth
CCC1=C(C(=O)OC)C(c2ccc(C)cc2C)N2C(CC(=O)Nc3ccc(OC)cc3)=CSC2=N1 (stereo not given) | -24.4%
CC(=O)NC1(C)CCN(Cc2cnc(-c3cccc(N4CCOCC4)c3)s2)CC1 | -0.3%[44.1 µM]
CN(Cc1ccc(-c2ccccc2)cc1)C(=O)c1ccc(C(F)(F)F)cc1 | 0.1%
O=C(Nc1ccc(F)cc1)C1CN(c2cccc(Cl)c2)C(=O)N1 (stereo not given) | i
COc1ccc(OCC(=O)NCc2ccc3c(c2)CCN3C(=O)c2ccccc2)cc1 | -4.0%
O=C(NC1CCCCC1)C1CCN(C(=O)c2ncn3c2COC(c2ccc(F)cc2)C3)CC1 (stereo not given) | i
Cc1ccc(NC(=O)N2CCN(c3nnnn3-c3ccccc3)CC2)cc1F | -29.1%
Cc1ncc2c(c1CNC(=O)c1cccc(-c3ncc[nH]3)c1)CCNC2 | -2.3%
Cc1cc(C(=O)N2CC3CC(C2)[C@H]2CCCC(=O)N2C3)n(C)n1 (stereo not given in full) | 13.7%
Cc1cnc(C(=O)N[C@@H]2CCC[C@@H]2C(=O)NCCc2cccs2)cn1 | -4.5%
COCCN1CC(CNC(=O)c2cc(Cl)c(C)c(Cl)c2)CC1=O (stereo not given) | -12.1%
C1CNCC(c2nc(CCOCC3CCOCC3)no2)C1 (stereo not given) | -3.5%
COc1cccc(C2=CC(c3ccccc3F)n3c(nc4ccccc43)N2)c1 (stereo not given) | 10.9%
Cc1noc(C)c1C(=O)N1Cc2ccccc2CC2(CCCN(C)C2)C1 (stereo not given) | -27.5%
CN(C)[C@@H]1CN(Cc2ccccn2)CC[C@@H]1CO | 15.7%
O=C(Cn1cccc1-c1nc(-c2ccccc2)no1)Nc1cccc(Cl)c1 | 2.51µM*
Cc1cc(OCC(=O)c2ccc3c(c2)N(CC(=O)NCC2CC2)C(=O)CO3)ccc1Cl | -2.6%
